Compound activity deposited in PubChem by National Center for Advancing Translational Sciences (NCATS).
Only some compounds are listed: those with a hit (about 7.3% of all), similar ones and a draw of the others.
FLuc counter: qHTS profiling assay for firefly luciferase inhibitor/activator using purifed enzyme and Km concentrations of substrates (counterscreen for miR-21 project); purified FLuc, Km substrates, luminescence inhibition; Potency, µM (top dose mostly 57.5 µM), inactives show at the highest dose activity change, negative = inhibition, most hits filed as inhibitors; 360,000 tested, 6.9% active;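 note: plate controls were vehicle for no effect and reference inhibitor for full effect; nearly all actives have a fitted effect of over 55% in size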
Target sequence (P08659 whole entry, looked up): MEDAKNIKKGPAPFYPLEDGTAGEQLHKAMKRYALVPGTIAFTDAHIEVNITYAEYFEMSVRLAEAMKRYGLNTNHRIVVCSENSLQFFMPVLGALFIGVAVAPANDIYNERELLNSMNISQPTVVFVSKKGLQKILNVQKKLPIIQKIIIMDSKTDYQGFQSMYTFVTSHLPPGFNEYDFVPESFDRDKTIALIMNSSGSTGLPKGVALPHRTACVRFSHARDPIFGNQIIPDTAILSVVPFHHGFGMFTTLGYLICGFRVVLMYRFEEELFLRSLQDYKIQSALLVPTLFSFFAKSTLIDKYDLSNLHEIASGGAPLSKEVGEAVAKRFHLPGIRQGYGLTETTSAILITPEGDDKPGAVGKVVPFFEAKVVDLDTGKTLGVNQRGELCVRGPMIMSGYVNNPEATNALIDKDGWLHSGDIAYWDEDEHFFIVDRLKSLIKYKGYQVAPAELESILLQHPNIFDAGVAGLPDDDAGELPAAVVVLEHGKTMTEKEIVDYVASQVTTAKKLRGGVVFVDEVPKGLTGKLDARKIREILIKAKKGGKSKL
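Purified P. pyralis luciferase, 10 nM final, with Km-level 10 uM D-luciferin and 10 uM ATP in 50 mM Tris acetate pH 7.5, 10 mM Mg acetate, 0.01% Tween-20, 0.05% BSA; 6-point qHTS titration about 60 µM downward; luminescence read.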
ELG1 genotox: qHTS screen for small molecules that induce genotoxicity in human embryonic kidney (HEK293T) cells expressing luciferase-tagged ELG1; 330,000 tested, 1.3% active; HEK293T ELG1-luciferase reporter, luminescence, 16 h; Potency, µM (top dose mostly 46 µM), inactives show at the top dose activity change, positive = activation, usual class: activators; note: % of control where 0% means no effect; nearly all actives have a fitted effect of over 60% in size
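DMSO vehicle served as control against compound-treated ELG1-luciferase HEK293T cells; exposure lasted 16 hr at 37 °C and 5% CO2, followed by ONE-Glo luminescence detection after 30 min.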
Rab9 promoter act: qHTS Assay for Rab9 Promoter Activators; Huh7 Rab9 promoter-luciferase reporter, luminescence, 24 h; Potency, µM (top dose mostly 9.22 µM), inactives show top-dose activation, negative = inhibition, usual class: activators; 320,000 tested, 2.8% active; note: % of control where 0% means no effect; nearly all actives have a fitted effect of over 60% in size
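Huh7 reporter line, Rab9 promoter upstream of luciferase. Compound exposure 24 h at 37 °C in reduced-serum medium with 10% FBS. Read-out: luminescence.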
NPC1 prom act: qHTS Assay for NPC1 Promoter Activators. Huh7 NPC1 promoter luciferase reporter, 24 h. Potency, µM (top dose mostly 9.22 µM), for the others: at the top dose activation, most hits filed as activators. 320,000 tested, 2.4% active; note: % of control where 0% means no effect; nearly all actives have a fitted effect of over 60% in size
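Readout is luciferase luminescence, reflecting NPC1 promoter activation in stably transfected Huh7 cells after 24 h compound exposure at 37 °C in reduced-serum medium with 10% FBS.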
SMN2 splice enh: qHTS Assay for Enhancers of SMN2 Splice Variant Expression | HEK293 SMN2-luciferase splicing reporter, luminescence, 30-36 h | Potency, µM (titrated, usually from 46.1 µM), for inactives: top-dose activity change, positive = activation, most hits filed as activators | 210,000 tested, 2.8% active; note: % of control where 0% means no effect; nearly all actives have a fitted effect of over 55% in size
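qHTS luciferase splicing reporter: luminescence rises when SMN2 exon 7 is included in transfected HEK293 cells. Compound exposure lasted 30-36 h at 37C, with 4.5 mM final sodium butyrate as control, followed by a ONE-Glo read.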
uPA generation: qHTS for Inhibitors of Cell Surface uPA Generation; 330,000 tested, 0.31% active; cell surface uPA generation assay, qHTS; Potency, µM (top dose mostly 38.3 µM), without a hit: top-dose activity change, negative = inhibition, usual class: inhibitors; active = well fitted inhibition curve with a large enough effect; inconclusive = small, poorly fitted or top-dose-only effect; inactive = no such curve, though single readings can be large or run the other way; tested in mouse RAW 264.7 cells; note: % is set by controls: 0 for no effect and ±100 for the full control effect; nearly all actives have a fitted effect of over 55% in size
Active calls of the source: *; ? = inconclusive; / = not tested or not shown; [ ] = remark or other dose. Unless noted, calls come from the whole dose curve; as a rule, active = well fitted curve in the direction sought with a large enough effect; inconclusive = small, poorly fitted or top-dose-only effect, or another doubt; inactive = no such curve, though single readings can be large; an effect the other way counts as inactive or inconclusive. Potency is the fitted concentration of half-maximal effect.

SMILES	FLuc counter	ELG1 genotox	Rab9 promoter act	NPC1 prom act	SMN2 splice enh	uPA generation
CCOC(=O)CSc1nc(C)c2cc(OC)ccc2n1	23.9µM*	?	2.2%	-4.8%	40.9%	5.8%
Cc1ccc(CCNC(=O)c2c3c(nc4ccccc24)C(=O)N(C2CCCCC2)C3)cc1	-3.6%	/	/	/	/	/
O=C(Nc1nccs1)c1ccccn1	?	?	3.16µM*	?	?	-11.1%
O=C(Nc1nnc(-c2ccccc2)o1)c1cccc(N2C(=O)CCC2=O)c1	?	0.1%	1.3%	-1.2%	-3.7%	1.6%
Cc1cc(Br)ccc1NC(=O)CNC(=O)Cc1ccc(S(=O)(=O)N2CCOCC2)s1	1.7%	0.5%	-1.6%	0.4%	/	-4.1%
Cc1ccccc1-c1nc(C#N)c(N2CCC(C)CC2)o1	23.9µM*	8.6%	22.3%	4.8%	/	2.5%
Cc1ccc(Cn2ncc3c(NCCN(C)C)ncnc32)cc1	3.3%	1.2%	-1.9%	-4.2%	/	5.0%
COc1ccc(C(=O)COC(=O)c2cccc(NC(=O)c3ccc(OC)c(OC)c3)c2)cc1	0.601µM*	/	/	/	-1.7%	/
O=C(Nc1ccc(O)cc1)c1ccc(NC(=O)c2cccs2)cc1	?	?	?	?	/	-7.5%
COc1ccc(-n2nc(C(=O)NCC(=O)N3CCCCCC3)c3ccccc3c2=O)cc1	5.36µM*	-4.3%	6.8%	-13.8%	/	-13.7%
COC(=O)c1sccc1S(=O)(=O)N(CC(=O)Nc1cc(C)cc(C)c1)c1ccc(Cl)cc1	-10.0%	/	/	/	/	/
C/C=C/c1ccc(OCCn2nnc3ccccc32)c(OC)c1	16.9µM*	?	?	26.0%	/	-10.2%
Nn1c(SCC(=O)Nc2ccc3c(c2)OCCO3)nncc1=O	21.3µM*	0.2%	16.5%	-0.6%	/	-3.0%
CC(=O)Oc1ccc(C(=O)Nc2cccc(C(=O)c3cccc(NC(=O)c4ccc(OC(C)=O)cc4)c3)c2)cc1	-9.7%	-5.8%	-5.6%	-6.8%	4.5%	-7.5%
CCc1ccc(/C=N\NC(=O)c2ccc(Br)o2)s1	10.7µM*	?	2.82µM*	3.55µM*	11.2µM*	?
CC1CCCCC1NC1=NCCCS1 (stereo not given)	-2.3%	-3.3%	0.4%	-0.9%	-2.1%	/
O=C(Nc1nnc(C2CC2)s1)c1ccncc1	?	3.3%	4.1%	15.4%	15.1%	2.6%
COc1ccc(OC(=O)c2c(C)nn(-c3ccccc3)c2C)cc1	15.1µM*	?	?	?	/	6.7%
O=C(Nc1cccc(-c2ccc(N3CCOCC3)nn2)c1)c1ccccc1Cl	1.69µM*	11.3%	3.55µM*	?	/	-13.0%
C/C(=N\NC(=O)c1ccc2c(c1)OCO2)c1ccc(O)cc1	?	?	?	?	/	-0.9%
COC(=O)c1ccccc1NC(=O)Nc1cc(C)ccn1	2.5%	1.7%	-2.1%	0.9%	-9.3%	4.8%
CC(=O)Nc1cccc(C(=O)/C=C/c2ccc(/C=C/C(=O)c3cccc(NC(C)=O)c3)cc2)c1	0.0%	-16.9%	-33.8%	-31.0%	-68.3%	/
Cc1nc(N2N=C(c3ccc(Cl)cc3)CC2c2ccco2)sc1C(=O)N(C)C (stereo not given)	15.1µM*	0.6%	2.3%	-1.4%	9.9%	-4.2%
COc1cccc(NC(=O)c2cc3ccccc3o/c2=N\O)c1	0.536µM*	0.411µM*	0.708µM*	0.794µM*	/	?
COc1ccccc1N1CCN(C(=O)CSc2ncccc2-c2nc3ccccc3[nH]2)CC1	23.9µM*	4.2%	1.4%	0.4%	-35.5%	6.3%
SMILES	FLuc counter	ELG1 genotox	Rab9 promoter act	NPC1 prom act	SMN2 splice enh	uPA generation
C(=Nc1cnc2ccccc2c1)c1ccc2ccccc2n1	/	/	/	/	-2.7%[9.22 µM]	/
O=c1[nH]c(-c2ccccc2)nnc1-c1ccccc1	16.9µM*	?	?	?	/	-0.7%
CCCCN(CC)C(=O)Cn1nc(C)c2c(C)n(-c3ccccc3)nc2c1=O	3.2%	/	/	/	/	/
c1ccc(OCCOc2ncnc3ccccc23)cc1	?	?	3.98µM*	3.55µM*	3.4%	-0.3%
CCN(CC)c1ccc(/C=C/C(=O)c2cccnc2)cc1	-0.8%	-6.3%	-0.9%	-0.2%	2.9%	5.1%
Cc1ccc2oc(C(=O)Nc3nonc3C)c(C)c2c1	7.57µM*	?	3.16µM*	?	/	-0.6%
Cc1ccc(S(=O)(=O)N/N=C/c2cccn2-c2ccc(Cl)cc2)cc1	0.536µM*	10.7%	?	?	-19.6%	-0.5%
O=C(CN1C(=O)COc2ccc(S(=O)(=O)N3CCCCCC3)cc21)N1CCN(c2ccc(F)cc2)CC1	-7.6%	/	/	/	-5.3%	/
Cc1ccccc1N1CCN(c2ccc(NC(=O)C3CCCCC3C(=O)O)cc2)CC1 (stereo not given)	10.7µM*	0.5%	0.6%	-0.5%	-18.7%	-0.4%
Cc1ccc(N2C(=O)NC(NS(=O)(=O)c3ccc(Cl)cc3)(C(F)(F)F)C2=O)cc1C (stereo not given)	?	/	/	/	-2.6%	/
Cc1cc(C)cc(C(=O)Nc2ccc(N3CCCC3)cc2)c1	1.9µM*	?	1µM*	2.24µM*	8.91µM*	-4.3%
Cc1ccc(C(=O)COC(=O)c2n[nH]c(=O)c3ccccc23)cc1	6.01µM*	-0.5%	2.0%	-3.2%	5.0%	2.3%
Cc1nn(-c2ccccc2)c(Cl)c1/C=N/NC(=O)c1[nH]ncc1Br	0.601µM*	1.46µM*	0.398µM*	0.316µM*	/	?
CCC(=O)Nc1cccc(-c2nnc(SCC(=O)c3ccccc3)n2C)c1	6.01µM*	?	1.78µM*	?	2.7%	-1.6%
O=c1sc(N2CCN(c3ccc(F)cc3)CC2)nc2ccsc12	8.49µM*	?	?	?	?	11.0%
Oc1ccccc1/C=N/NC(=S)NCCc1ccccc1	26.9µM*	-3.3%	27.4%	29.0%	/	-1.1%
COc1ccc(/C(C)=N/Nc2ccccc2Cl)c(O)c1	10.7µM*	?	-0.4%	-0.2%	/	7.3%
COc1ccc(CCNC(=O)c2sc3nc4n(c(=O)c3c2C)CCCC4)cc1OC	-4.5%	/	/	/	/	/
COc1ccc(C(=O)Oc2c(Sc3ccc(C)cc3)c(C)nn2C(C)(C)C)c(OC)c1	-6.3%	/	/	/	-17.5%	/
COc1ccc(C(=O)CNc2ccccc2Br)cc1	7.57µM*	?	?	?	/	-2.8%
Cc1ccc(NC(=O)c2c(NC(=O)c3ccco3)sc3c2CCC(C(C)(C)C)C3)c(C)c1 (stereo not given)	-1.8%	/	/	/	-0.9%	/
C=CCOC(=O)N[C@@H](CC(C)C)/C(C(=O)OC)=C(\C)NCc1ccccc1	/	/	/	/	5.3%	/
